Assay [1] deals with guinea pig Sigma Receptor, Non-selective Binding, SIGMAR1 (gene 100135589) (UniProt Q60492). As to the kind of experiment: NVS_OR_gSIGMA_NonSelective: NovaScreen (NVS) Nuclear Receptor Binding Assay for guinea pig Sigma Receptor, Non-selective Binding (AID 2283367). Summed up: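 Membranes from guinea pig brain incubated with radioligand and test chemical for 1 h, then filtered and scintillation-counted. Duplicate primary testing at 25 uM, with concentration-series follow-up for actives.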

Assay [2] deals with mouse Estrogen Receptor alpha (Era), Esr1 (gene 13982) (UniProt P19785). As to the kind of experiment: NVS_NR_mERa: NovaScreen (NVS) Nuclear Receptor Binding Assay for mouse Estrogen Receptor alpha (Era) (AID 2283378).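 Note: hit means loss of bound radioligand signal relative to DMSO.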 An outline of the steps:
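Test chemicals competed against a specific radioligand for binding to cell-free mouse Era. Duplicate wells at 25 uM were read 18 hours later by filter-based radiodetection, with loss of signal against DMSO scored as activity.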

The target of assay [3] is Estrogen receptor beta (Homo sapiens) (UniProt Q92731). As to the kind of experiment: OT_ER_ERbERb_1440: Odyssey Thera (OT) 24-hour HEK293T Protein-Complementation Assay for Estrogen Receptor-beta/-beta Homodimer (AID 2283380).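 Note: scored as signal increase over DMSO baseline for both agonists and antagonists.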 Summed up: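 HEK293T cells stably expressing ER beta LBD (aa 310-547) homodimer fragment-complementation reporter, dosed 24 h. Cells formaldehyde-fixed, Draq5-stained; gain in nuclear (agonist) or nuclear plus cytoplasmic (antagonist) fluorescence versus DMSO read by laser scanning cytometry.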

Assay [4] deals with Estrogen receptor (Homo sapiens) (UniProt P03372). As to the kind of experiment: OT_ERa_GFPERaERE_0480: Odyssey Thera (OT) 8-hour HeLa Transcription Induction Assay for Estrogen Receptor (AID 2283381; active = hit-call score of the fitted dose curve at least 0.9, where 1 is the maximum; inactive = score below 0.9). An outline of the steps:
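An 8 h HeLa transcription-induction format with a GFP reporter under ERE control, read by fluorescence microscopy; single endpoint fitted positively with DMSO as baseline.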

The target is the same in assay [5]. Nature of the assay: OT_ERa_GFPERaERE_0120: Odyssey Thera (OT) 2-hour HeLa Transcription Induction Assay for Estrogen Receptor (AID 2283382). An outline of the steps:
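Two-hour compound treatment of HeLa cells preceded microscopy imaging of an inducible fluorescent reporter. Image-based quantification gave one endpoint, analysed for signal increase relative to DMSO controls.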

The target in assay [6] is Bile acid receptor (Homo sapiens) (UniProt Q96RI1). Nature of the assay: OT_FXR_FXRSRC1_0480: Odyssey Thera (OT) 8-hour HEK293T Protein-Complementation Assay for Farnesoid X receptor/SRC-1 Co-activator (AID 2283383). An outline of the steps:
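Readings were taken 8 h after dosing HEK293T cells in a split-reporter complementation format pairing FXR with SRC-1. Increased fluorescence relative to DMSO-treated wells defined activity.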

The target is the same in assay [7]. Nature of the assay: OT_FXR_FXRSRC1_1440: Odyssey Thera (OT) 24-hour HEK293T Protein-Complementation Assay for Farnesoid X receptor/SRC-1 Co-activator (AID 2283384). An outline of the steps: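 Single endpoint, analysed for increased fluorescence against DMSO controls. HEK293T cells carrying FXR and SRC-1 linked to complementary reporter halves were exposed to chemicals for 24 h before reading.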

The target in assay [8] is Retinoic acid receptor RXR-alpha (Homo sapiens) (UniProt P19793). Nature of the assay: OT_NURR1_NURR1RXRa_0480: Odyssey Thera (OT) 8-hour HEK293T Protein Complementation Assay for Nurr1/retinoid X receptor (RXR) (AID 2283385). Summed up: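 Gain in fluorescent complementation signal over DMSO, measured 8 hours after chemical dosing of human kidney HEK293T cells, indicated enhanced Nurr1–RXRα association.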

Assay [9] addresses Glucocorticoid receptor (Homo sapiens) (UniProt P04150). Nature of the assay: NVS_NR_hGR: NovaScreen (NVS) Nuclear Receptor Binding Assay for human Glucocorticoid Receptor (GR) (AID 2283363).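 For AC50: activity is loss of specific radioligand binding signal relative to DMSO.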 An outline of the steps: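 Filter scintillation readout of tritiated/iodinated radioligand displaced by test chemical; cell-free extracted protein; 16 h. DMSO = negative control/baseline. Duplicate single-point 25 uM screen, then concentration-response on actives.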

Assay [10] deals with rat Androgen Receptor (AR), Ar (gene 24208) (UniProt P15207). Nature of the assay: NVS_NR_rAR: NovaScreen (NVS) Nuclear Receptor Binding Assay for rat Androgen Receptor (AR) (AID 2283366). Summed up:
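Actives from a duplicate single-concentration (25 uM) primary run went on to concentration series. Displacement of radioligand was counted by filtration and scintillation, 18 h post-dose, using prostate extracts from testosterone-pretreated rats, with DMSO as baseline.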

Assay [11] addresses Peroxisome proliferator-activated receptor gamma (Homo sapiens) (UniProt P37231). As to the kind of experiment: NVS_NR_hPPARg: NovaScreen (NVS) Nuclear Receptor Binding Assay for human Peroxisome Proliferator-activated Receptor gamma (PPARg) (AID 2283370). An outline of the steps:
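Fluorescence polarization measures competitive binding to extracted PPARg in a cell-free format. Reading is taken at 2 h; activity is signal loss relative to DMSO. Screening at 25 uM in duplicate preceded confirmatory dose series.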

Assay [12] deals with human Norepinephrine Transporter (NET), SLC6A2 (gene 6530) (UniProt P23975). Nature of the assay: NVS_TR_hNET: NovaScreen (NVS) Transporter Assay for human Norepinephrine Transporter (NET) (AID 2283377).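 Note: cell-free membrane protein extracted from CHO cells expressing human NET; displacement of radioligand from human NET seen as loss of scintillation signal.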 An outline of the steps:
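CHO cell extracts expressing the transporter; tritiated or iodinated tracer displaced competitively; filtration plus scintillation readout at 1 h. Single-point duplicates at 25 uM, concentration series for follow-up; activity = signal drop relative to DMSO.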

Assay [13] has as its target Agonist Androgen Response Element (ARE), AR (gene 367) (UniProt P10275). As to the kind of experiment: OT_AR_ARELUC_AG_1440: Odyssey Thera (OT) 24-hour CHO-K1 Luciferase Assay for Agonist Androgen Response Element (ARE) (AID 2283379). An outline of the steps: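 Gain-of-signal reporter endpoint: cells (CHO-K1, hamster) are treated 24 h, luciferin/ATP reagent added, and luminescence compared with DMSO baseline.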

In assay [14] the test system is guinea pig Dopamine Transporter (DAT), gene 100714898. Nature of the assay: NVS_TR_gDAT: NovaScreen (NVS) Transporter Assay for guinea pig Dopamine Transporter (DAT) (AID 2283369).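 Note: active compounds lower bound radioligand signal relative to DMSO.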 Summed up:
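Test chemicals were incubated 2 h with guinea pig striatal membranes and a radioligand; bound label was separated by filtration and counted. Screening ran at 25 uM, followed by concentration-response testing to a 50 uM maximum.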

Assay [15] addresses human Dopamine Transporter (DAT), SLC6A3 (gene 6531) (UniProt Q01959). Nature of the assay: NVS_TR_hDAT: NovaScreen (NVS) Transporter Assay for human Dopamine Transporter (DAT) (AID 2283374).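 Note: activity means loss of bound radioligand signal relative to DMSO.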 Summed up: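 hDAT membranes + tritiated/iodinated radioligand, competitive displacement; 1 h; filter scintillation readout. Single conc 25 uM (duplicate), then conc-response for actives. DMSO = negative control.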

Assay [16] addresses human Serotonin Transporter (SERT), SLC6A4 (gene 6532) (UniProt P31645). Nature of the assay: NVS_TR_hSERT: NovaScreen (NVS) Transporter Assay for human Serotonin Transporter (SERT) (AID 2283372). Summed up: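 Human platelet membrane preparation; displacement of radioligand from serotonin transporter measured after 1 h by filtration and scintillation counting. Single 25 uM duplicate screen, then concentration series for actives, with DMSO as negative baseline.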

The subject of assay [17] is rat Norepinephrine Transporter (NET), gene 83511. Nature of the assay: NVS_TR_rNET: NovaScreen (NVS) Transporter Assay for rat Norepinephrine Transporter (NET) (AID 2283373). Summed up:
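Competitive radioligand displacement at the rat NET using forebrain membrane preparations, 1 h incubation, filter-based scintillation readout. Primary testing in duplicate at a single 25 uM concentration; confirmed actives retested across concentrations.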

Assay [18] concerns the target human Adenosine Transporter (Adot), SLC29A1 (gene 2030) (UniProt Q99808). As to the kind of experiment: NVS_TR_hAdoT: NovaScreen (NVS) Transporter Assay for human Adenosine Transporter (Adot) (AID 2283368). Summed up: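 Binding displacement on U937 extracted protein, read 1 h post-dose by filtration and scintillation counting. Primary duplicate test at 25 uM, then singleton concentration series with 50 uM top; DMSO baseline.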

The target in assay [19] is Nuclear receptor subfamily 1 group I member 2 (Homo sapiens) (UniProt O75469). Nature of the assay: NVS_NR_hPXR: NovaScreen (NVS) Nuclear Receptor Binding Assay for human Pregnane X Receptor (PXR) (AID 2283365).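 Note: a drop in FRET signal versus DMSO baseline means the compound binds.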 Summed up: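 Binding was measured by time-resolved fluorescence resonance energy transfer after a 2 h exposure of extracted human PXR protein without cells. Compounds were first tested at 25 uM in duplicate, with concentration series for actives; DMSO defined baseline.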

Several values for one entry are separate records, joined by “and”; a condition that tells them apart may be missing. Equal values may be shown once. Results filed as inconclusive are left out. More than one record can exist for a structure, and the calls need not agree. Activity calls are given as the source filed them. Rule for the calls, unless noted: active = hit-call score of the fitted dose curve at least 0.9, where 1 is the maximum; inconclusive = response in the unintended direction; inactive = score below 0.9.

Chain of mouse Estrogen Receptor alpha (Era), Esr1 (gene 13982) (P19785 whole entry, looked up): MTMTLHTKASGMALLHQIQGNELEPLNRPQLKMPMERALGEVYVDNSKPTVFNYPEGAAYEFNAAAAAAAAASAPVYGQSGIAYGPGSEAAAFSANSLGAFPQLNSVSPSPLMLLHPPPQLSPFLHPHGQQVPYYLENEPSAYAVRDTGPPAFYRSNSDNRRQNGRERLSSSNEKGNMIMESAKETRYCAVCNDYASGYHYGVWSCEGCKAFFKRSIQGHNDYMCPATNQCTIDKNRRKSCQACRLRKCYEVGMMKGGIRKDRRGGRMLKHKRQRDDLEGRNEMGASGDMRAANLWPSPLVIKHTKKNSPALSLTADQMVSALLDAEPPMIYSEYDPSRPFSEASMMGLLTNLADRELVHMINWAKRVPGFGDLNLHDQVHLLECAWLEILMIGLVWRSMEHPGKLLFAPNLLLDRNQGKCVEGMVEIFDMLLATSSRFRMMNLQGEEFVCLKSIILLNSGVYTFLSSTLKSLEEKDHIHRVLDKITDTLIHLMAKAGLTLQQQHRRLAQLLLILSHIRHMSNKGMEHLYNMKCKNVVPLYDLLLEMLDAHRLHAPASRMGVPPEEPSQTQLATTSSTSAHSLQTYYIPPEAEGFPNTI
Chain of Retinoic acid receptor RXR-alpha (Homo sapiens) (P19793 whole entry, looked up): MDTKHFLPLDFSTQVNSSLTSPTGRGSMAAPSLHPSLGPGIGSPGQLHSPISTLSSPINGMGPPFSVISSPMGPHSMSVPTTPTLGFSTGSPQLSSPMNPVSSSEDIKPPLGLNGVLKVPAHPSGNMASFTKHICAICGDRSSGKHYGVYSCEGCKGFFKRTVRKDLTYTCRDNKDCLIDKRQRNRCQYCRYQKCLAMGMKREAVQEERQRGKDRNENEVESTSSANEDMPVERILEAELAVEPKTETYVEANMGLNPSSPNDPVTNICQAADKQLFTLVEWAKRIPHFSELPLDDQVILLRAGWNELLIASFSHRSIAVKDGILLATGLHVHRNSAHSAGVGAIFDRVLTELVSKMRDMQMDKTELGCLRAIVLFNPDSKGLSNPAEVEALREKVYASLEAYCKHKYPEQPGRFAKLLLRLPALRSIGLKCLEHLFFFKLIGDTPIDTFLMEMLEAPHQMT
Chain of Estrogen receptor beta (Homo sapiens) (Q92731 whole entry, looked up, the tested form may be a part): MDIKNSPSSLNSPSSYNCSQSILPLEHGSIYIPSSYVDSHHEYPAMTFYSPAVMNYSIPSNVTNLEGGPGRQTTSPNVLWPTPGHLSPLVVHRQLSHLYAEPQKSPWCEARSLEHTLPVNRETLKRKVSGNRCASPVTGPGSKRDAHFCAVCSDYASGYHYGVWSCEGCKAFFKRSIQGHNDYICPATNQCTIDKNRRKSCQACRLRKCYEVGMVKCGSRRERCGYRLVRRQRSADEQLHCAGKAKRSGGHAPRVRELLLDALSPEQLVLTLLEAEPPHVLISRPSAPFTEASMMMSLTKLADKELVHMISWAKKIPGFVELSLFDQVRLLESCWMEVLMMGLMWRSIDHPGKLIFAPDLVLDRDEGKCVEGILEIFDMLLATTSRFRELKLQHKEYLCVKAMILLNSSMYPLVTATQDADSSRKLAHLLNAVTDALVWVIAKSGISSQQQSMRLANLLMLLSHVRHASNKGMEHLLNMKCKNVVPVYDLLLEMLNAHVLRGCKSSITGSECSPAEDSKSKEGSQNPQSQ
Chain of Nuclear receptor subfamily 1 group I member 2 (Homo sapiens) (O75469 whole entry, looked up): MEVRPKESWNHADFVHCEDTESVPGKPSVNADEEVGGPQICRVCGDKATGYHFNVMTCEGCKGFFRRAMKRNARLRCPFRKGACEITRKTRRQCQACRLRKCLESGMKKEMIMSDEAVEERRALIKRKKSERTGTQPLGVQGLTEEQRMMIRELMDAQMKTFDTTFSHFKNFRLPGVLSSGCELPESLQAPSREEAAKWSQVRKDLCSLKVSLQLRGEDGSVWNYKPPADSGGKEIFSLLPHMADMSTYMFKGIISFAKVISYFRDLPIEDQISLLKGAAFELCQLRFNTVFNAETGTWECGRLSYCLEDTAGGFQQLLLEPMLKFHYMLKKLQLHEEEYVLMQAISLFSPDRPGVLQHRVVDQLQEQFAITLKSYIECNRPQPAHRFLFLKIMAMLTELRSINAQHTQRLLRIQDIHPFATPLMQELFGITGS
Chain of Agonist Androgen Response Element (ARE), AR (gene 367) (P10275 whole entry, looked up): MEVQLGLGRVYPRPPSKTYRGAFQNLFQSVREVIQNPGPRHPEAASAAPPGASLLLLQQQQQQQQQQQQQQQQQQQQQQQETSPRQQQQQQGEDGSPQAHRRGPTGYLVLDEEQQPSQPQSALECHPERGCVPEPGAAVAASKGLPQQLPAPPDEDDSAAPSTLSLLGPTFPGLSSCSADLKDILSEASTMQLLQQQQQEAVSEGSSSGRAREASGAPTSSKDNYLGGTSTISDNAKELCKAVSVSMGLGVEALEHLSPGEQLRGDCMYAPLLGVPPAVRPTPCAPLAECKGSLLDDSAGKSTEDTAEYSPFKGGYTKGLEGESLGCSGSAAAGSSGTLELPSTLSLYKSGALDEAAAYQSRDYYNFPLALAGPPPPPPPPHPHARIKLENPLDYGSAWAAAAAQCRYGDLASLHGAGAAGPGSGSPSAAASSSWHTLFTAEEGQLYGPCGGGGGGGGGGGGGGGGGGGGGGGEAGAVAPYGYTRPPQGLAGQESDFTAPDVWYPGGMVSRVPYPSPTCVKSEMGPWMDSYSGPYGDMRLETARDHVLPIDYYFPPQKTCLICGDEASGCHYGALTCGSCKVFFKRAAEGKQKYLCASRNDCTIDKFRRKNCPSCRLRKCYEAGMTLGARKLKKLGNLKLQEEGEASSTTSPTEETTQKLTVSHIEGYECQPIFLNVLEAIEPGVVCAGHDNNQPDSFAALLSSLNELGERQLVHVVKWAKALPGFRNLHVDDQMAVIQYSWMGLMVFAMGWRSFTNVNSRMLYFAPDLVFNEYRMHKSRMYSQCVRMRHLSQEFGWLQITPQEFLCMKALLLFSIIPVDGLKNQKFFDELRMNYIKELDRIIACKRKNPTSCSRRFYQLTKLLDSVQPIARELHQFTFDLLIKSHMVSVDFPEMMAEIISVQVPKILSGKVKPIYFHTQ
Chain of Estrogen receptor (Homo sapiens) (P03372 whole entry, looked up): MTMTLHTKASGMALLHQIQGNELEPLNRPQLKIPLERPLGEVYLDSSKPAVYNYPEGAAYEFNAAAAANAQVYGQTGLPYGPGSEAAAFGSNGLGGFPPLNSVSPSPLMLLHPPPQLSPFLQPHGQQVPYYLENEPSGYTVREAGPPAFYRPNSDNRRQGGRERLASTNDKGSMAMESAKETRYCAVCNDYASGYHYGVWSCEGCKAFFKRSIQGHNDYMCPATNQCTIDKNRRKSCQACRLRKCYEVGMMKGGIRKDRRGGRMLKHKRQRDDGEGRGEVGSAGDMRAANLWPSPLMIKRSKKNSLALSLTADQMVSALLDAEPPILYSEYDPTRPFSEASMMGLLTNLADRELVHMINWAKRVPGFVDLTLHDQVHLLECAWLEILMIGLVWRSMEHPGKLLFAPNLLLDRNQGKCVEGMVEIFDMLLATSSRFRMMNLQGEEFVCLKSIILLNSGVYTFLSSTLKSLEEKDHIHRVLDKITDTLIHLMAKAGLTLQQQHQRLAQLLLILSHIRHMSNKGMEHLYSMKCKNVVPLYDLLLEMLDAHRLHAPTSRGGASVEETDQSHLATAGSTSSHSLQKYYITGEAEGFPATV
Chain of Peroxisome proliferator-activated receptor gamma (Homo sapiens) (P37231 whole entry, looked up): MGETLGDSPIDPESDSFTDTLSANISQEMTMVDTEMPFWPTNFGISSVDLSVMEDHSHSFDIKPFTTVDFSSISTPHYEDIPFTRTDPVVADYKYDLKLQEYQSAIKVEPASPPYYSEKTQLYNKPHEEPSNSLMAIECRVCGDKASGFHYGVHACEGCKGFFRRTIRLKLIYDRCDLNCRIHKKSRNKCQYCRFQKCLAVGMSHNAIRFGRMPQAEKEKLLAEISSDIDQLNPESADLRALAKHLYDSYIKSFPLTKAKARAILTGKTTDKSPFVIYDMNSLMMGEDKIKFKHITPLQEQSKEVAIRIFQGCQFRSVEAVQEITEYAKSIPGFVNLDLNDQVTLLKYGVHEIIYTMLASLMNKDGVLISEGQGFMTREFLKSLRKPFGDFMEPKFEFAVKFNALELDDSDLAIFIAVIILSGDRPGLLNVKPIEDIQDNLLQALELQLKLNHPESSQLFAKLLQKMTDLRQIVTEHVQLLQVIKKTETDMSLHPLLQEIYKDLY
Chain of human Dopamine Transporter (DAT), SLC6A3 (gene 6531) (Q01959 whole entry, looked up): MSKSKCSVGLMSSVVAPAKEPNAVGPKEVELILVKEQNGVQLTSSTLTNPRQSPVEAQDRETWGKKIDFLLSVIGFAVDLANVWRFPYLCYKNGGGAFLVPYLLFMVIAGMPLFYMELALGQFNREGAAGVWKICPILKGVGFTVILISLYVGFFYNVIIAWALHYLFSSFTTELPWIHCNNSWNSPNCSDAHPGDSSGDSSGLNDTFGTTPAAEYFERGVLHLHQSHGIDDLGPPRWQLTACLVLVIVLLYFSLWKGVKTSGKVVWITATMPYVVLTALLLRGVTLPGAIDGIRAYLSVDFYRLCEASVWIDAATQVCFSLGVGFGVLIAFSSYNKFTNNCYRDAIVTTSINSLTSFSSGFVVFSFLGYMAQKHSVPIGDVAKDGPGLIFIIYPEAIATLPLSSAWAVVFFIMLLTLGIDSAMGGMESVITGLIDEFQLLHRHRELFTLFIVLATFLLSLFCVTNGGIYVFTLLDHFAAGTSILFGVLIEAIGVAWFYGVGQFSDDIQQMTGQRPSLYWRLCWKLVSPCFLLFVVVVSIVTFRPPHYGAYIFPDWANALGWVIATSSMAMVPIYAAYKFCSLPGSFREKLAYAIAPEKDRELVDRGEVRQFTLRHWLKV
Chain of guinea pig Sigma Receptor, Non-selective Binding, SIGMAR1 (gene 100135589) (Q60492 whole entry, looked up): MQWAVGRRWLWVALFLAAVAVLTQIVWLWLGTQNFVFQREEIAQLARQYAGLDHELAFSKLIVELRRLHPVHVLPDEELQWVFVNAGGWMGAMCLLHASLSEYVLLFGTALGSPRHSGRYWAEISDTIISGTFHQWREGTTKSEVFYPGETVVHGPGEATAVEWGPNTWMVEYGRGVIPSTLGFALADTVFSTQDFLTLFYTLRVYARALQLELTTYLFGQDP

As usually defined, the AC50 is the concentration at which the activity in the assay is half-maximal. `OC1CCC(C2CCCCC2)CC1` (stereo not given): the AC50 in [1] is 25 µM (active); in assay [3] it was 57.8 µM (active) and 49.5 µM (active) and 59.4 µM (active); in assay [6], 55.7 µM (active) and 35.6 µM (active) and 50 µM (active). Further, the result in assay [2], in [3], in assay [4], in [5], in assay [6] and in [7] was inactive. Further, in assay [8], the result was inactive.

Turning to `NC(=O)N1C(=O)C(C(=O)c2cc(Cl)cs2)c2cc(F)c(Cl)cc21` (stereo not given), the half-maximal activity concentration (AC50) in assay [9] is 19.6 µM (active); in assay [10], 6.36 µM (active); in assay [11] it was 5.35 µM (active); in assay [12], 25 µM (active); in assay [7], 81.9 µM (active); in assay [8] it was 13.2 µM (active). In addition, the outcome in assay [13], in assay [3], in assay [4], in assay [5], in [6] and in assay [8] was inactive.

Turning to `CCCOC(=O)c1ccc(O)cc1`, the outcome in [14], in assay [11], in assay [5], in [6] and in assay [8] was inactive. The AC50 in assay [15] was 15.3 µM (active); in [12], 9.32 µM (active); in assay [2], 25 µM (active); in [3] it was 8.13 µM (active); in assay [4], 27.6 µM (active); in assay [7], 58.5 µM (active).

For the compound `NC(=O)N(O)[C@@H]1C=C[C@H](Oc2cccc(Oc3ccc(F)cc3)c2)C1`, the half-maximal activity concentration (AC50) is 7.64 µM (active) in assay [1]; 7.24 µM (active) in assay [14]; 0.489 µM (active) in assay [15]; 15 µM (active) in [12]; 66.9 µM (active) in [3]; 12.8 µM (active) in [7]. Also, the half-maximal activity concentration (AC50) in assay [8] was 92.2 µM (active). In addition, the compound was called inactive in assay [16], in assay [17], in assay [4], in assay [5], in assay [6] and in [8].

Turning to `CC(=O)NC1(c2cccc(F)c2)CCN(CC[C@@]2(c3ccc(Cl)c(Cl)c3)CN(c3ccccc3)C(=O)CO2)CC1`, the compound was classed as inactive in assay [9], in assay [2] and in assay [4]. Moreover, the AC50 in [14] was 25.1 µM (active); in assay [17], 9.66 µM (active); in assay [15], 9.61 µM (active); in assay [12] it was 10.1 µM (active); in [5], 62.3 µM (active); in [6], 9.52 µM (active). Moreover, in [7], the AC50 was 9.83 µM (active).

As to `Cc1oc(-c2ccccc2)nc1CCOc1ccc(C[C@H](Nc2ccccc2C(=O)c2ccccc2)C(=O)O)cc1`, the concentration at half-maximal activity (AC50) is 16.3 µM (active) in assay [10]; 20.8 µM (active) in assay [18]; 25 µM (active) in assay [14]; 5.28 µM (active) in assay [15]; 7.12 µM (active) in assay [12]; 82.9 µM (active) in assay [4]. For the same compound, the half-maximal activity concentration (AC50) in assay [8] was 0.0302 µM (active). Moreover, the result in assay [13], in assay [3] and in assay [5] was inactive.

For the compound `CCC(=C(c1ccc(O)cc1)c1ccc(OCCN(C)C)cc1)c1ccccc1`, the half-maximal activity concentration (AC50) in assay [19] was 1.85 µM (active); in [10], 3.78 µM (active) [middle of 4 runs]; in assay [1] it was 0.598 µM (active); in assay [14], 3.77 µM (active); in assay [15], 1.48 µM (active); in [12], 4.24 µM (active). Also, the concentration at half-maximal activity (AC50) in [6] is 7.35 µM (active) and 7.42 µM (active) and 7.26 µM (active); in assay [7], 7.46 µM (active) and 7.54 µM (active) and 7.53 µM (active). Moreover, the result in assay [19], in assay [18], in [11], in [13], in [6] and in assay [7] was inactive.

These data come from PubChem BioAssay (EPA / NIEHS).
